# Assay results as given in PubChem BioAssay AID372 (MTDP, 2006).
# Out of some 100,000 compounds screened, about 770 (0.77%) were called active. Cut-off read from the data, not from the text of the source: active = inhibition above about 50%; inactive = the rest. Only a selection was taken, and actives are over-represented in it overall.
# Biological target: Gag-Pol polyprotein (Human immunodeficiency virus type 1 group M subtype B (isolate HXB2)) (UniProt P04585)
# Test: RNase H inhibition, HIV 1 Gag Pol polyprotein, FRET biochemical assay, screening (AID 372)
# Conditions: HIV-1 RT RNase H, FRET RNA/DNA substrate fluorescence; at 10 µM; active compounds read high
row,Structure (SMILES),inhibition
1,Cc1ccc([N+](=O)[O-])cc1-c1[nH]c(-c2ccc(C#N)cc2)nc1-c1ccccc1,57% (active)
2,O=C(Nc1ccc(Nc2ccccc2)cc1)c1cccc2ccccc12,50% (active)
3,Cc1cc(/C=N/NC(N)=O)c(C)n1-c1cccc(Cl)c1,24% (inactive)
4,COc1c(Cl)cc(C(=O)Nc2cccc(-c3nc4cc(C)cc(C)c4o3)c2)cc1Cl,20% (inactive)
5,CCN(CC)c1ccc(C=Nc2ccccc2C(=O)Nc2ccccc2)c(O)c1,5% (inactive)
6,COc1ccc(Br)c(C=Nc2cccc3nsnc23)c1O,64% (active)
7,NNC(=O)CN1C(c2ccccc2)=Nc2ccc(Br)cc2C1c1ccccc1 (stereo unspecified),15% (inactive)
8,Cc1ccc(C(=O)O)cc1-n1c(C)ccc1C,19% (inactive)
9,O=C(NCc1ccccn1)C(=O)Nc1ccc(F)cc1,12% (inactive)
10,CC(=O)Nc1ccc(S(=O)(=O)Oc2cccc(/C=C3\SC(=S)NC3=O)c2)cc1,8% (inactive)
11,COc1ccc(OC)c(NC(=O)c2cnccn2)c1,6% (inactive)
12,O=C1/C(=C\c2cc3c(cc2[N+](=O)[O-])OCO3)SC(=S)N1c1ccccc1,24% (inactive)
13,CC(=O)NCCc1c(C)n(Cc2ccccc2)c2ccccc12,2% (inactive)
14,O=C1NC(=S)N(c2ccccc2F)C(=O)/C1=C/c1ccc(N2CCCC2)o1,14% (inactive)
15,Cc1ccccc1NC(=O)c1c(NC(=O)c2ccco2)sc2c1CCC(C)C2 (stereo unspecified),51% (active)
16,Cn1c(-c2ccc(-c3nc4cnccc4n3C)cc2)nc2cnccc21,70% (active)
17,CCCCOC(=O)c1cccc(-c2ccc(/C=C3\C(=O)N(c4ccc(S(N)(=O)=O)cc4)N=C3C)o2)c1,39% (inactive)
18,COCCOC(=O)C1=C(C)NC(=O)CC1c1ccccc1Br (stereo unspecified),3% (inactive)

row,Structure (SMILES),inhibition
1,Cc1ccc2nc(-c3ccc(NC(=S)NC(=O)c4ccccc4Cl)cc3)sc2c1,8% (inactive)
2,CCOc1ccc(NC(=S)NC(=O)c2ccc(F)cc2)c([N+](=O)[O-])c1,7% (inactive)
3,N=C1/C(=C/c2ccc(-c3ccccc3Cl)o2)C(=O)N=C2SC(c3ccccc3)=NN12,56% (active)
4,COc1cc(/C=C2\SC(=S)NC2=O)cc(Cl)c1OS(=O)(=O)c1ccccc1,11% (inactive)
5,COc1ccc([N+](=O)[O-])cc1NCc1ccccc1F,12% (inactive)
6,O=C(N/N=C\c1ccc(OC(=O)c2ccc(Br)cc2)cc1)c1ccc(Br)cc1,14% (inactive)
7,CCOC(=O)C1=C(C)N=c2s/c(=C\c3ccc(-c4cc(C)c(C)c([N+](=O)[O-])c4)o3)c(=O)n2C1c1ccc(OC)cc1 (stereo unspecified),55% (active)
8,Cc1ccc(-n2c(C)cc(/C=N/NC(N)=S)c2C)cc1,15% (inactive)
9,COc1ccc(C(=O)NC(=S)Nc2ccc3oc(-c4ccccc4C)nc3c2)cc1Cl,25% (inactive)
10,Cc1cc2nn(-c3ccccc3)nc2cc1NC(=O)c1ccc(Cl)cc1Cl,41% (inactive)
11,Cc1ccc(N=Cc2c(O)n(C3CCCCC3)c(=O)n(C3CCCCC3)c2=O)cc1C,6% (inactive)
12,N#Cc1c(SCC(=O)c2ccc(Cl)cc2)nc2c(c1-c1ccco1)CCCC2,12% (inactive)
13,CC1(C)CC(=O)c2cc(C(=O)NCc3ccccc3)c(=O)n(-c3ccccc3)c2C1,15% (inactive)
14,CC1=NNC(=O)/C1=C\c1cn(-c2ccccc2)nc1-c1ccc(Br)cc1,14% (inactive)
15,Cc1ccc(C(=O)NC(=S)Nc2cc(Cl)cc(Cl)c2)cc1,14% (inactive)
16,CCc1ccc(C(=O)CSC2=C(C#N)C(c3ccc(Br)cc3)C(C(C)=O)=C(C)N2)cc1 (stereo unspecified),26% (inactive)
17,Cc1cc([N+](=O)[O-])ccc1-c1ccc(/C=C2\C(=O)NC(=O)N(Cc3ccccc3)C2=O)o1,60% (active)
18,COc1ccc(OCC(=O)N/N=C/c2ccc(OC)c(Br)c2)cc1,2% (inactive)
